High-throughput results as filed in PubChem.
Rows were chosen to be rich in hits. Some 3.5% of all compounds tested hit in one or more screens of this group.
TEAD-YAP inh = TEAD-YAP interaction inhibition; inhibition, % at 9.12 µM; HEK-TIYL cells, TEAD-Gal4/YAP UAS-luciferase luminescence; hit rate 1.4% among 640,000; in the data active = inhibition above about 32%;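 note: 0% = median of test compound wells and 100% = reference inhibitor wells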
FBW7 act = human FBW7 E3 ligase activation, primary screen | AlphaScreen FBW7–phospho-cyclin E peptide binding, activator screen | normalized activity (activation), % at 26.1 µM | hit rate 0.13% among 650,000; in the data active = normalized activity above about 1.9%;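 note: purified mutant Fbw7 with reduced substrate affinity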
GPR151 ag = activators of human GPR151; PathHunter beta-arrestin GPR151 cells, luminescence; activation, % at 11.2 µM; hit rate 1% among 650,000; AID 1508602; in the data active = activation above about 4.9%;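 note: 0% = median of compound wells and 100% = cells with positive control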
MITF inh = inhibitors of human MITF; O75030; AlphaScreen MITF homodimerization, bead proximity signal; inhibition, % at 2.6 µM; hit rate 0.91% among 650,000; in the data active = inhibition above about 50%;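 note: 0% = vehicle wells with protein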
Target sequence (O75030 whole entry, looked up): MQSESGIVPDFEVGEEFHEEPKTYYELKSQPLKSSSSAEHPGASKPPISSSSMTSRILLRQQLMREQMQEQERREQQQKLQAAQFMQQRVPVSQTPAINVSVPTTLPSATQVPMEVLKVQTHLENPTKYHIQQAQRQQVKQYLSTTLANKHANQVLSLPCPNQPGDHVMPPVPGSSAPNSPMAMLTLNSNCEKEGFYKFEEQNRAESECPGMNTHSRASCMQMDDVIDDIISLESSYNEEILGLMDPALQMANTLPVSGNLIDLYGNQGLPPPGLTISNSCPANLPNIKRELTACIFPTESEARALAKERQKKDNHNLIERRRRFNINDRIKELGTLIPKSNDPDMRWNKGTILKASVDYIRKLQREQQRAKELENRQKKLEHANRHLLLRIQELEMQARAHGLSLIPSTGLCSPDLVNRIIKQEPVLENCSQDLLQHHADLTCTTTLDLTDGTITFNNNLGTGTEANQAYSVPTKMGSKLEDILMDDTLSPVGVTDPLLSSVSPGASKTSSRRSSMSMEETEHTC
* marks the source's active call; other numbers are inactive results.

SMILES	TEAD-YAP inh	FBW7 act	GPR151 ag	MITF inh
CC(C)C(NC(=O)c1ccoc1)c1nnc2n1CCN(Cc1ccc(F)c(F)c1)CC2 (configuration not stated)	1	0	0	-3
c1cc(CCNc2nccn3c(-c4ccsc4)cnc23)ccn1	39*	0	-1	-9
C/C(CC(=O)Nc1ccccc1C#N)=N\NC(=O)c1ccncc1	6	1.9*	1	9
O=C(Nc1ccc2c(c1)OCO2)c1ccccc1SCC(=O)N1CCc2ccccc21	36*	0	-1	-10
Fc1ccccc1C1CCN(Cc2cccnc2)CC1	-4	0	0	35
NS(=O)(=O)c1ccc(NC(=O)c2cc(-c3ccccc3)nc3ccccc23)cc1	2	1.9*	-1	19
COC(=O)CN1C(=S)N(C)C(=O)/C1=C/c1ccc(N(C)C)cc1	-25	0	0	22
OC1CCCN(c2ncn(-c3ccc(Nc4nccc(-c5cccc(N6CCOCC6)c5)n4)cc3)n2)C1 (configuration not stated)	83*	1	0	-10
Cc1[nH]c2ccc(-c3nnc(SCC(=O)N4CCCCC4C)o3)cc2c1C (configuration not stated)	51*	0	0	-4
N=c1sc2c(n1CC(=O)c1ccc(Cl)cc1)CCCC2	37*	0	-1	-15
CCCCn1c(O)c(C2=c3ccccc3=NC2=O)c2ccccc21	13	0	-2	26
Cn1c(-c2ccccc2)cnc1NC(=O)c1ccc(F)cc1	49*	0	-1	-1
O=c1oc2ccccc2cc1-c1cn2ccccc2n1	75*	0	-11	1
COC(=O)c1ccc2c(c1)C1C=CCC1C(c1ccc(C(=O)O)cc1)N2 (configuration not stated)	7	-1	-1	70*
COc1cc(Nc2ncc(C)c(NCc3cccc(C(F)(F)F)c3)n2)cc(OC)c1OC	54*	0	1	-5
C(=NCc1ccccc1)c1c[nH]c2ccccc12	6	1	0	-2
CCc1ccccc1OCC(=O)Nc1cccc(C)c1	-19	1	0	13
O=C(COc1ccccc1-c1ccccc1)NN=C1CCCC1	61*	0	2	5
CC1(C)Cc2nc3sc4c(N5CCNCC5)ncnc4c3cc2CS1	44*	0	-1	15
O=C(CSC1=Nc2ccccc2C2=NC(c3ccccc3)C(=O)N12)NCc1ccco1 (configuration not stated)	9	1	0	-4
CCOc1ccc(C2=CC(c3cc(OC)c(OC)c(OC)c3)n3nnnc3N2)cc1 (configuration not stated)	44*	0	2	5
CCNc1nc(C(=O)NCCc2ccc(O)cc2)cs1	0	0	-1	-2
Cc1ccc(C(C)C)c(Oc2ccc(-c3nc(N)nc(N)n3)cc2)c1	-4	0	1	0
COc1ccc(-c2cc3ccc(O)cc3oc2=O)cc1	70*	2	-10	-8
Cc1ccc(/C=N/Nc2ncnc3nc[nH]c23)cc1	29	0	-2	9
SMILES	TEAD-YAP inh	FBW7 act	GPR151 ag	MITF inh
COc1ccc(C(=O)Nc2nn3c(-c4ccccc4)nnc3s2)cc1OC	-5	0	0	3
NC(=O)c1ccccc1Nc1cc(NC(=O)Cc2ccc(F)c(F)c2)ncc1F	15	0	1	-4
CN(Cc1ccccc1)c1ccnc2c(-c3cccc(CO)c3)cnn12	76*	0	0	-18
CCN(CC)c1ccc(NC(=O)c2ccc3c4c(cccc24)CC3)cc1	51*	0	0	10
COc1ccc(N(Cc2cccs2)C(=O)CCl)cc1	23	0	-1	7
COc1ccc2c(c1)C[C@H](C(=O)Nc1ccc(-c3cn[nH]c3C)cc1OCCN(C)C)NC2	-3	0	0	10
O=C(O)CCC(=O)NCc1cn(-c2ccccc2)nc1-c1ccc(Cl)cc1	-3	0	1	0
O=C(c1cccc(C(F)(F)F)c1)C1CCCN(C(=O)c2cnn3cccnc23)C1 (configuration not stated)	-1	0	0	7
O=C(NCc1cccc(F)c1)N[C@H]1C[C@H]2C(=O)N3CCC[C@@H]3C(=O)N2C1	-7	0	-1	4
CSC1=C(C#N)C(c2ccccc2Cl)C(C(=O)Nc2ccccc2C)=C(C)N1 (configuration not stated)	-4	2.0*	0	15
CN(C)CC(=O)N(C)C(Cc1ccccc1)C1CCN(C(=O)C(=O)c2ccccc2)CC1 (configuration not stated)	-9	0	1	6
CN(C)c1ccc(Nc2nc(N)c3ccccc3n2)cc1	91*	-1	-10	23
O=C(NCCc1ccccc1)C(=O)N/N=C/c1ccc(Cl)cc1Cl	-7	0	0	-3
CN(C)N1C(N)=C(C#N)C(c2ccccc2Cl)C2=C1CC(c1ccccc1)CC2=O (configuration not stated)	39*	0	-2	-10
O=C(Nc1ccc(F)c(Cl)c1)N1CCN(S(=O)(=O)c2ccc(Cl)cc2)CC1	10	0	3	-6
CCOC(=O)c1c(C)[nH]c(C(=O)N/N=C\c2ccc([N+](=O)[O-])cc2)c1C	41*	0	-1	5
CC1=C(C(=O)Nc2ccccc2)C(c2ccc(O)cc2)NC(=S)N1 (configuration not stated)	3	0	1	1
N[C@@H](Cc1ccccc1)c1nc2ccc(-c3cn[nH]c3)cc2c(=O)[nH]1	75*	-1	4	14
CC(C)n1c(-c2cccs2)nc2c(Nc3ccccc3)ncnc21	-16	0	-1	-2
O=C(c1ccc(Cl)cc1)c1ccc(NC(=O)c2cc(Br)cc(Br)c2O)cc1Cl	-5	0	-2	-3
O=C(NC1CC1)c1ccc(-c2nc(NCCc3ccc(O)cc3)c3ncn(-c4ccccc4)c3n2)cc1	56*	0	-1	-3
Cc1csc2nc(-c3ccc(NS(=O)(=O)c4cccnc4)cc3)cn12	36*	0	-1	-6
S=C(NCCc1ccccc1)N/N=C/c1ccccn1	80*	0	-2	38
c1cncc(-c2nc3ccc(Oc4ccc5nc(-c6cccnc6)[nH]c5c4)cc3[nH]2)c1	-44	0	-1	3
O=C(Nc1ccc(F)cc1)c1cccc(Cl)c1	-25	0	-2	-5
SMILES	TEAD-YAP inh	FBW7 act	GPR151 ag	MITF inh
COCCNC(=O)/C(C#N)=C/c1cc(C)n(-c2sc(C)c(C)c2C#N)c1C	51*	0	0	-2
Cc1ccn2cc(-c3ccc(S(=O)(=O)N(C)C)cc3)nc2c1	48*	0	-2	-4
O=C(c1ccccc1)N1CCN(C(=O)c2cccc(F)c2)CC1	17	0	0	-5
CC(=O)c1cccc(-c2nc(NCCc3ccc(O)cc3)c3ncn(-c4ccsc4)c3n2)c1	82*	0	2	7
COc1cc(Nc2nc(Nc3ccnn3C)nc3c2ncn3-c2ccsc2)cc(OC)c1OC	63*	0	0	16
CC1CCCCN1Cc1c(C#N)c2ccccc2n1C (configuration not stated)	-1	0	3	-14
Cc1ccccc1-c1nc2c(=O)n(C)c(=O)nc-2n(C)n1	91*	0	-2	3
O=C(CSc1ccccc1)N1CCN(c2nc3ccccc3s2)CC1	38*	0	-7	3
COc1ccc(-c2cc3ccccc3oc2=O)cc1N	33*	0	-1	4
